The whole screen tested about 2,400 compounds, of which about 220 (9.2%) were called active. The entries come from a sample that favours actives as a whole. Values without a mark were called inactive.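 Rule for the calls: active = signal change above the mean of dofetilide-free buffer controls plus 3 SD, so a positive margin; inactive = the rest.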

The test can be described thus: thallium signal changes without hERG – cell-based, CHO-K1 parental line, FluxOR thallium flux, counter-screen for hERG block protection project, confirmation (AID 1839).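 Note: compounds applied alone with no dofetilide to cells lacking hERG.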 Particulars: CHO-K1 parental cells, FluxOR thallium flux fluorescence; at 10 µM.
In the case of `c1ccc(SSc2ccccn2)nc1`, the signal change vs control minus 3*SD hit threshold (margin above threshold, higher = more increase) is -36.9%. As for `O=C(NC(=S)Nc1nc2c(s1)CSc1ccccc1-2)c1ccccc1`, the figure is -20.9%; as for `Oc1c(Br)cc(Br)cc1C=Nc1cccc2ncccc12`, -0.4%.

Regarding `Cc1[nH]n(-c2ccccc2)c(=O)c1N=Nc1ccc(C(N)=O)cc1`, the signal change vs control minus 3*SD hit threshold (margin above threshold, higher = more increase) is -43.3%. Consider `Cc1ccc(-c2nc(N)s[n+]2-c2ccccc2)cc1`, for which the signal change vs control minus 3*SD hit threshold (margin above threshold, higher = more increase) was -7.8%.

Take `S=C(NCCc1ccccc1)N/N=C/c1c(Cl)cccc1Cl`: the signal change vs control minus 3*SD hit threshold (margin above threshold, higher = more increase) is -34.7%. Under `Cc1nn(-c2ccccc2)c(Cl)c1/C=C1\SC(=S)NC1=O` stands 26.5% (active); under `CC(Nc1ccc(F)cc1)=[N+](C)CCNS(=O)(=O)c1ccc(Cl)cc1`, -34.8%.

For the molecule `COc1ccc(N2CCN(C(=S)NC(=O)c3cccs3)CC2)c([N+](=O)[O-])c1`, the signal change vs control minus 3*SD hit threshold (margin above threshold, higher = more increase) is -27.4%. In the case of `O=C(NC(=S)Nc1ccccc1)c1cncc(C#Cc2ccccc2)c1`, the signal change vs control minus 3*SD hit threshold (margin above threshold, higher = more increase) is -27.9%.

Consider `COc1ccc(NC(=O)CCN2C(=O)C3C4C=CC(C4)C3C2=O)cc1` (configuration not stated), for which the signal change vs control minus 3*SD hit threshold (margin above threshold, higher = more increase) is -35%. As for `S=c1[nH]cnc2scc(-c3ccccc3)c12`, the figure is -3.2%.

Take `COc1ccc(-c2csc(NC(=S)NC(=O)c3cccs3)n2)cc1OC`: the signal change vs control minus 3*SD hit threshold (margin above threshold, higher = more increase) was -41.1%. Take `COc1ccc(C(=O)CC(=O)C(=O)Nc2ccc(Cl)cc2)cc1`: the signal change vs control minus 3*SD hit threshold (margin above threshold, higher = more increase) is -16.3%. On to `Cc1ccnc(N2CCC(C(=O)Nc3ccc(Oc4ccccc4)cc3)CC2)n1`, for which the signal change vs control minus 3*SD hit threshold (margin above threshold, higher = more increase) was -28.4%. With `O=C(COc1ccccc1Cl)NC(=S)Nc1ccccc1N1CCCC1`, the signal change vs control minus 3*SD hit threshold (margin above threshold, higher = more increase) is -25.7%.

With `COCCn1c(=S)[nH]c2sc3c(c2c1=O)CCC(C)C3` (configuration not stated), the signal change vs control minus 3*SD hit threshold (margin above threshold, higher = more increase) is 18.3% (active). As for `O=C(COC(=O)c1cnccn1)c1ccc(Cl)cc1`, the figure is -30.4%; as for `CCOc1ccc(S(=O)(=O)Nc2nc3ccccc3nc2-n2ccc(=NC(=O)c3cccs3)cc2)cc1`, -31.9%. As for `O=C(NC(=S)NCCC1=CCCCC1)c1ccco1`, the figure is 22.8% (active); as for `CC1CCc2c(sc(NS(=O)(=O)c3ccccc3)c2C(=O)OC(C)C)C1` (configuration not stated), 5.8% (active). In the case of `O=C(NC(=S)Nc1nc2ccc(F)cc2s1)c1ccco1`, the signal change vs control minus 3*SD hit threshold (margin above threshold, higher = more increase) was 47% (active).

Take `CC(/C=C1\SC(=S)N(NS(=O)(=O)c2ccccc2)C1=O)=C\c1ccccc1`: the signal change vs control minus 3*SD hit threshold (margin above threshold, higher = more increase) was -11.8%. For the molecule `Nc1nonc1-n1nnc(C(=O)N/N=C/c2ccccn2)c1-c1ccccc1`, the signal change vs control minus 3*SD hit threshold (margin above threshold, higher = more increase) was -22.7%. Under `CCc1ccc(C(C)NC(=O)C2CCCC2)cc1` (configuration not stated) stands -18.1%; under `O=C(c1c(O)c2ccccc2oc1=O)C1CCCCC1`, -22%. For `C=CCN(CC=C)C(=S)NC(=O)c1ccc(-c2ccccc2)cc1`, the signal change vs control minus 3*SD hit threshold (margin above threshold, higher = more increase) is -9.3%.

Consider `O=C(NCC1CCCO1)c1ccc2c(=O)n(Cc3ccco3)c(SCC(=O)N3CCCC3)nc2c1` (configuration not stated), for which the signal change vs control minus 3*SD hit threshold (margin above threshold, higher = more increase) is -14.7%.

Take `Cc1cc(=O)oc2cc(OC(C(=O)O)c3ccccc3)ccc12` (configuration not stated): the signal change vs control minus 3*SD hit threshold (margin above threshold, higher = more increase) is -33.7%. For the molecule `O=C(NC(=S)N1CCc2ccccc21)c1ccccc1`, the signal change vs control minus 3*SD hit threshold (margin above threshold, higher = more increase) is -2.8%. As for `CC1=CCC[C@@H]2[C@@](C)(CC/C(C)=C/C(=O)O)[C@H](C)CC[C@@]12C`, the figure is 7.9% (active); as for `COc1ccc(C(CC(=O)N2CCOCC2)c2c(O)cc(OC)cc2OC)cc1` (configuration not stated), -27.3%.

Regarding `O=c1c2cc(Cl)ccc2nc(-c2ccc([N+](=O)[O-])cc2)n1O`, the signal change vs control minus 3*SD hit threshold (margin above threshold, higher = more increase) was 4.5% (active). In the case of `O=C(NC(=S)NCCC1=CCCCC1)c1ccc(Br)o1`, the signal change vs control minus 3*SD hit threshold (margin above threshold, higher = more increase) was -1.2%.

As to `O=c1c(O)c(-c2cccs2)oc2ccc(Cl)cc12`, the signal change vs control minus 3*SD hit threshold (margin above threshold, higher = more increase) was 64.2% (active). In the case of `Cn1c(=O)c(-c2cc(=O)[nH][nH]2)c(O)c2ccccc21`, the signal change vs control minus 3*SD hit threshold (margin above threshold, higher = more increase) is -23.6%. Turning to `O=C(NC(=S)Nc1cc(C(F)(F)F)ccc1Cl)c1ccccc1`, the signal change vs control minus 3*SD hit threshold (margin above threshold, higher = more increase) was -22.9%.

Turning to `CSc1nsc(SCC(=O)Nc2ccccc2C(=O)O)n1`, the signal change vs control minus 3*SD hit threshold (margin above threshold, higher = more increase) is -22.4%.

On to `CCOC(=O)C1CCN(C(=O)COC(=O)c2nn(C)c(=O)c3ccccc23)CC1`, for which the signal change vs control minus 3*SD hit threshold (margin above threshold, higher = more increase) was -33.9%. As for `COc1cc(OC)cc(C(=O)NNC(=O)C(=O)Nc2cc(OC)c(Cl)cc2OC)c1`, the figure is 23.8% (active); as for `CC(=O)NC1C(Oc2ccccc2C)OC(CO)C(O)C1O` (configuration not stated), -23.9%.

Turning to `C=CCc1cc(Cl)ccc1OCCOCCN(C)C`, the signal change vs control minus 3*SD hit threshold (margin above threshold, higher = more increase) is -30%. On to `CCCOC(=S)NC(=O)c1sc2ccccc2c1Cl`, for which the signal change vs control minus 3*SD hit threshold (margin above threshold, higher = more increase) was -4%.

For `CN(C(=S)NC(=O)c1ccc(F)cc1)C1CCCCC1`, the signal change vs control minus 3*SD hit threshold (margin above threshold, higher = more increase) is -31.9%. Under `COC(=O)C(C)Sc1nnc(Cc2cc(=O)[nH]c(=O)[nH]2)n1-c1cccc(OC)c1` (configuration not stated) stands -26%. Under `CCN(c1ccccc1)S(=O)(=O)c1ccc(NC(=S)NC(=O)c2ccc(Br)o2)cc1` stands -20.8%. As for `CCC1(c2ccc(Cl)cc2)NC(=S)N(c2ccc(C)c(C)c2)N1` (configuration not stated), the figure is 40.7% (active).
